{"source": "ChEMBL document CHEMBL4513216", "about": "“Probing the Open Global Health Chemical Diversity Library for Multistage-Active Starting Points for Next-Generation Antimalarials” (ACS Infect Dis, 2020)", "note": "About 8,600 (12%) of roughly 69,000 compounds showed an effect of 50% or more. This excerpt belongs to a sample that is enriched for strong results.", "data": [{"test_system": "Plasmodium berghei", "assay": "Screen against P. berghei liver stage (PbLuc), transformed with Luciferase, at 10uM", "format": "functional, HepG2", "settings": "tested at 10 uM", "units": {"INHIBITION": "%"}, "values": [{"compound": "CNc1nc2cn(Cc3ccc(Cl)cc3)c(=O)c-2c[nH]1", "INHIBITION": -14.7}, {"compound": "CNC(=O)[C@@H](c1ccccc1OC)N1CCC[C@H]1C(=O)N1CCC1", "INHIBITION": -37.8}, {"compound": "Cc1cc(F)ccc1N1CCCC(NC(=O)CCc2ccncc2)C1", "note": "(stereo unspecified)", "INHIBITION": 29}, {"compound": "CN(C)c1ncc(I)c(C2CCCN2C)n1", "note": "(stereo unspecified)", "INHIBITION": -54.1}, {"compound": "CC(C)(C)c1nc(CN2CCN(C(=O)c3cnccn3)CC2)cs1", "INHIBITION": 20.8}, {"compound": "COc1cccc(-n2nnc(C(=O)N3CCCC(C)C3)c2C)c1", "note": "(stereo unspecified)", "INHIBITION": -60.35}, {"compound": "COC(=O)CNC(=O)c1nc(-c2ccccc2OC)c2cnccn12", "INHIBITION": 54.9}, {"compound": "Cc1ccccc1[C@@H]1CN(Cc2c(C)noc2C)C[C@H]1C(=O)O", "INHIBITION": 2.25}, {"compound": "COCCC1(C(=O)O)CCCN(C(=O)c2cc(Cl)ccc2F)C1", "note": "(stereo unspecified)", "INHIBITION": 58.8}, {"compound": "O=C(CN1CCOC(Cn2cccn2)C1)NCc1ccccn1", "note": "(stereo unspecified)", "INHIBITION": 11.2}, {"compound": "O=C(NCC1CCN(CCc2ccccc2)C1)c1cc(Cl)c[nH]1", "note": "(stereo unspecified)", "INHIBITION": 72.3}, {"compound": "CN(C)C(=O)CN1CCCCC1c1nc(N)ncc1-c1ccccc1", "note": "(stereo unspecified)", "INHIBITION": 19.3}, {"compound": "N#Cc1ccc(C(=O)O)nc1C=Cc1cccc(F)c1", "INHIBITION": -23.2}, {"compound": "Cc1ncc(-c2ccnc(N3CC[C@H](O)C3)n2)c(-c2cccnc2)n1", "INHIBITION": -13.7}, {"compound": "O=C(CCN1CCCO1)N1CC[C@@H](c2ccc3ccccc3c2)[C@H](O)C1", "INHIBITION": 8.74}, {"compound": "Cn1cnc2c1CCN(Cc1csc(C3CCCC3)n1)C2", "INHIBITION": -19.9}, {"compound": "O=C(Cn1ccc2ccccc21)NCc1cc(N2CCOCC2)ncn1", "INHIBITION": 12.8}, {"compound": "COc1cc(-c2noc(C(CC(C)C)N3CCCCC3=O)n2)ccn1", "note": "(stereo unspecified)", "INHIBITION": 34.1}, {"compound": "O=S(=O)(C1CC1)N1C[C@H](Oc2ccccn2)[C@H]2OCCC[C@H]21", "INHIBITION": 15.4}, {"compound": "CN(C)C(=O)CN1C[C@H]2CC[C@@H](C1)N(Cc1ccccc1C#N)C2", "INHIBITION": 41.5}, {"compound": "CCOc1ccc(CN2CCC(c3ccn[nH]3)C2)cc1CO", "note": "(stereo unspecified)", "INHIBITION": 43.85}, {"compound": "CNC(=O)c1ccccc1-c1ccc(S(C)(=O)=O)cc1", "INHIBITION": -19.1}, {"compound": "CCn1cnnc1CNC(=O)N1CCCCCC1", "INHIBITION": -8.11}, {"compound": "CC(C)c1cc(NC(=O)Cn2ccc(=O)c3ccccc32)[nH]n1", "INHIBITION": 6.72}, {"compound": "CCN(C)c1ncc2c(c1C(=O)O)CCN(C1CCOC1)C2", "note": "(stereo unspecified)", "INHIBITION": 33.4}, {"compound": "O=C(NC1CCCC1)c1cc(Sc2ncccn2)ccn1", "INHIBITION": -48.4}, {"compound": "CCCc1nc2c(c(C)c(C)n2Cc2ccncc2)c(N)c1CC", "INHIBITION": 77.9}, {"compound": "CC(C)C(=O)NCCC(=O)N1CCN(c2ccccn2)CC1", "INHIBITION": 24.1}, {"compound": "NC(=O)C1CCCN(c2ccc(CNC(=O)c3csnn3)cc2)C1", "note": "(stereo unspecified)", "INHIBITION": 44.1}, {"compound": "COc1ccc(C(C)NS(=O)(=O)c2ccc3c(c2)CCC(=O)N3)cc1F", "note": "(stereo unspecified)", "INHIBITION": 20.2}, {"compound": "COc1ccccc1CN1C[C@@H]2CN(C(C)=O)CCO[C@@H]2C1", "INHIBITION": 0.453}, {"compound": "CCCn1cc(NC(=O)c2ccncc2)ccc1=O", "INHIBITION": 50.8}, {"compound": "CCCc1nc(N2CCCCC2)c2c(n1)c(C)nn2CC", "INHIBITION": 11.7}, {"compound": "CN1CCC(CNC(=O)c2ccc3cccc(Cl)c3n2)C1", "note": "(stereo unspecified)", "INHIBITION": 9.4}, {"compound": "COC(=O)c1cc(OCC2CCC2)cc(C(=O)N[C@@H]2CCCNC2)c1", "INHIBITION": 58.4}, {"compound": "CCOC(=O)CN1CCC2(CC1)CC(=O)c1ccc(OC)cc1O2", "INHIBITION": 72.4}, {"compound": "CC(C)c1nnc2n1CCN(Cc1csc(CC(=O)N(C)C)n1)C2", "INHIBITION": 52}, {"compound": "CN(C)c1cc(CNC(=O)c2c(F)cccc2F)ccn1", "INHIBITION": -7.35}, {"compound": "CCc1cnc(N2C[C@@H]3[C@@H](C(=O)N(C)C)CCS(=O)(=O)[C@@H]3C2)nc1", "INHIBITION": 36.7}, {"compound": "CCc1cc(NCc2cccnc2N2CCCCC2)n2ncnc2n1", "INHIBITION": 36.2}, {"compound": "CCc1cnc(N)nc1NC(C)c1cnn(C)c1", "note": "(stereo unspecified)", "INHIBITION": 17.8}, {"compound": "CC(C)(C)c1noc(CN2CCCCC2Cn2cncn2)n1", "note": "(stereo unspecified)", "INHIBITION": 39.15}, {"compound": "NCC1CN(C(=O)c2cccc(-n3cccn3)c2)CCO1", "note": "(stereo unspecified)", "INHIBITION": 40.5}, {"compound": "Cc1ccc(Oc2ncccc2C(=O)N(C)CC2OCCO2)c(C)c1", "INHIBITION": -17.2}, {"compound": "COCC(C)NC(=O)CN1CCCC1", "note": "(stereo unspecified)", "INHIBITION": -9.39}, {"compound": "Cc1cccc(N2CC[C@@H]3CN(Cc4csc(C)n4)CCO[C@@H]3C2)n1", "INHIBITION": 66.5}, {"compound": "Cc1nc(NC2CCCCC2)cc(C2CCCNC2)n1", "note": "(stereo unspecified)", "INHIBITION": 28.3}, {"compound": "CCNC(=O)C1(Cc2cc(-c3ccccc3)no2)CCCN(C(C)=O)C1", "note": "(stereo unspecified)", "INHIBITION": 42.5}, {"compound": "CC(C(=O)Nc1cccc(C(F)(F)F)c1)N(C)CCN1CCOCC1", "note": "(stereo unspecified)", "INHIBITION": 35.2}, {"compound": "COCC1CN(C(=O)CS(C)(=O)=O)Cc2ncn(CC3CC3)c21", "note": "(stereo unspecified)", "INHIBITION": 50}, {"compound": "CCOCC1CN(CCN(C)C)Cc2cnn(CC3CCCC3)c21", "note": "(stereo unspecified)", "INHIBITION": 41.2}, {"compound": "CCn1cnnc1CNC(=O)N(C)Cc1cccc(OC(F)F)c1", "INHIBITION": 36.1}, {"compound": "O=c1c(-c2ccnc(N3CCC[C@H]3CO)n2)cnc2sccn12", "INHIBITION": -4.82}, {"compound": "Cc1nc2cc(=O)[nH]n2c(C)c1CC(=O)Nc1cn[nH]c1", "INHIBITION": 53.9}, {"compound": "COc1ccc(C(=O)N2CC[C@](C)(O)[C@H](C)C2)cc1N1CCOCC1", "INHIBITION": 54.4}, {"compound": "O=C(CCc1ccncc1)NCc1csc(Br)c1", "INHIBITION": -6.14}, {"compound": "CN(CCCSc1ccccc1)C(=O)Cn1ncc(N(C)C)cc1=O", "INHIBITION": 31.7}, {"compound": "CN(C)c1nccc(N(C)Cc2nc3ccccc3n2C)n1", "INHIBITION": 55.5}, {"compound": "Fc1ccc(CN2CCC(c3noc(-c4cnccn4)n3)CC2)cc1F", "INHIBITION": 18.3}, {"compound": "OC(CN1CCN(Cc2cccnc2)CC1)c1cccs1", "note": "(stereo unspecified)", "INHIBITION": 10.1}, {"compound": "O=C(NCc1ccccn1)NCc1ccc(Cl)s1", "INHIBITION": 17.5}, {"compound": "COc1ccc(C(N)=O)cc1NCc1noc(-c2ccsc2)n1", "INHIBITION": 9.06}, {"compound": "CN(CCSc1nncn1CC(F)(F)F)c1ccccc1", "INHIBITION": -31.4}, {"compound": "CCNc1cc2c(nn1)CCN(C(=O)Cc1ccc(C)s1)C2", "INHIBITION": 37.4}, {"compound": "COCCC(=O)N1CCC2(CCN(Cc3ccc(C)cc3)CC2)C1", "INHIBITION": 4.27}, {"compound": "CCc1ocnc1C(=O)N1CCC2(CCCN(CC(C)(C)C)C2=O)C1", "note": "(stereo unspecified)", "INHIBITION": 32.2}, {"compound": "CC1c2ncc(Cn3cncn3)n2CCN1C(=O)c1ccccn1", "note": "(stereo unspecified)", "INHIBITION": 60.9}, {"compound": "O=C(CCc1ccccn1)NC1CCCN(C2Cc3ccccc3C2)C1", "note": "(stereo unspecified)", "INHIBITION": 51.1}, {"compound": "CN(C)CCN1C(=O)CCC12CCN(Cc1cccs1)CC2", "INHIBITION": 29.7}, {"compound": "O=C(C1CCC1)N1CCC2(COCc3cnc(N4CCOCC4)nc32)C1", "note": "(stereo unspecified)", "INHIBITION": -4.56}, {"compound": "O=C(NC[C@@H]1CCCO1)c1cc(Br)cnc1N1CCCCC1", "INHIBITION": 20.4}]}]}
